High-throughput results from PubChem.
mHTT CaM bind: mHTT-calmodulin interaction abrogation | AlphaScreen His-mHTT/GST-CaM binding, luminescence | inhibition, % at 15 µM | actives 3.6% (n = 190,000)
Target sequence (P42858 whole entry, looked up, change not shown): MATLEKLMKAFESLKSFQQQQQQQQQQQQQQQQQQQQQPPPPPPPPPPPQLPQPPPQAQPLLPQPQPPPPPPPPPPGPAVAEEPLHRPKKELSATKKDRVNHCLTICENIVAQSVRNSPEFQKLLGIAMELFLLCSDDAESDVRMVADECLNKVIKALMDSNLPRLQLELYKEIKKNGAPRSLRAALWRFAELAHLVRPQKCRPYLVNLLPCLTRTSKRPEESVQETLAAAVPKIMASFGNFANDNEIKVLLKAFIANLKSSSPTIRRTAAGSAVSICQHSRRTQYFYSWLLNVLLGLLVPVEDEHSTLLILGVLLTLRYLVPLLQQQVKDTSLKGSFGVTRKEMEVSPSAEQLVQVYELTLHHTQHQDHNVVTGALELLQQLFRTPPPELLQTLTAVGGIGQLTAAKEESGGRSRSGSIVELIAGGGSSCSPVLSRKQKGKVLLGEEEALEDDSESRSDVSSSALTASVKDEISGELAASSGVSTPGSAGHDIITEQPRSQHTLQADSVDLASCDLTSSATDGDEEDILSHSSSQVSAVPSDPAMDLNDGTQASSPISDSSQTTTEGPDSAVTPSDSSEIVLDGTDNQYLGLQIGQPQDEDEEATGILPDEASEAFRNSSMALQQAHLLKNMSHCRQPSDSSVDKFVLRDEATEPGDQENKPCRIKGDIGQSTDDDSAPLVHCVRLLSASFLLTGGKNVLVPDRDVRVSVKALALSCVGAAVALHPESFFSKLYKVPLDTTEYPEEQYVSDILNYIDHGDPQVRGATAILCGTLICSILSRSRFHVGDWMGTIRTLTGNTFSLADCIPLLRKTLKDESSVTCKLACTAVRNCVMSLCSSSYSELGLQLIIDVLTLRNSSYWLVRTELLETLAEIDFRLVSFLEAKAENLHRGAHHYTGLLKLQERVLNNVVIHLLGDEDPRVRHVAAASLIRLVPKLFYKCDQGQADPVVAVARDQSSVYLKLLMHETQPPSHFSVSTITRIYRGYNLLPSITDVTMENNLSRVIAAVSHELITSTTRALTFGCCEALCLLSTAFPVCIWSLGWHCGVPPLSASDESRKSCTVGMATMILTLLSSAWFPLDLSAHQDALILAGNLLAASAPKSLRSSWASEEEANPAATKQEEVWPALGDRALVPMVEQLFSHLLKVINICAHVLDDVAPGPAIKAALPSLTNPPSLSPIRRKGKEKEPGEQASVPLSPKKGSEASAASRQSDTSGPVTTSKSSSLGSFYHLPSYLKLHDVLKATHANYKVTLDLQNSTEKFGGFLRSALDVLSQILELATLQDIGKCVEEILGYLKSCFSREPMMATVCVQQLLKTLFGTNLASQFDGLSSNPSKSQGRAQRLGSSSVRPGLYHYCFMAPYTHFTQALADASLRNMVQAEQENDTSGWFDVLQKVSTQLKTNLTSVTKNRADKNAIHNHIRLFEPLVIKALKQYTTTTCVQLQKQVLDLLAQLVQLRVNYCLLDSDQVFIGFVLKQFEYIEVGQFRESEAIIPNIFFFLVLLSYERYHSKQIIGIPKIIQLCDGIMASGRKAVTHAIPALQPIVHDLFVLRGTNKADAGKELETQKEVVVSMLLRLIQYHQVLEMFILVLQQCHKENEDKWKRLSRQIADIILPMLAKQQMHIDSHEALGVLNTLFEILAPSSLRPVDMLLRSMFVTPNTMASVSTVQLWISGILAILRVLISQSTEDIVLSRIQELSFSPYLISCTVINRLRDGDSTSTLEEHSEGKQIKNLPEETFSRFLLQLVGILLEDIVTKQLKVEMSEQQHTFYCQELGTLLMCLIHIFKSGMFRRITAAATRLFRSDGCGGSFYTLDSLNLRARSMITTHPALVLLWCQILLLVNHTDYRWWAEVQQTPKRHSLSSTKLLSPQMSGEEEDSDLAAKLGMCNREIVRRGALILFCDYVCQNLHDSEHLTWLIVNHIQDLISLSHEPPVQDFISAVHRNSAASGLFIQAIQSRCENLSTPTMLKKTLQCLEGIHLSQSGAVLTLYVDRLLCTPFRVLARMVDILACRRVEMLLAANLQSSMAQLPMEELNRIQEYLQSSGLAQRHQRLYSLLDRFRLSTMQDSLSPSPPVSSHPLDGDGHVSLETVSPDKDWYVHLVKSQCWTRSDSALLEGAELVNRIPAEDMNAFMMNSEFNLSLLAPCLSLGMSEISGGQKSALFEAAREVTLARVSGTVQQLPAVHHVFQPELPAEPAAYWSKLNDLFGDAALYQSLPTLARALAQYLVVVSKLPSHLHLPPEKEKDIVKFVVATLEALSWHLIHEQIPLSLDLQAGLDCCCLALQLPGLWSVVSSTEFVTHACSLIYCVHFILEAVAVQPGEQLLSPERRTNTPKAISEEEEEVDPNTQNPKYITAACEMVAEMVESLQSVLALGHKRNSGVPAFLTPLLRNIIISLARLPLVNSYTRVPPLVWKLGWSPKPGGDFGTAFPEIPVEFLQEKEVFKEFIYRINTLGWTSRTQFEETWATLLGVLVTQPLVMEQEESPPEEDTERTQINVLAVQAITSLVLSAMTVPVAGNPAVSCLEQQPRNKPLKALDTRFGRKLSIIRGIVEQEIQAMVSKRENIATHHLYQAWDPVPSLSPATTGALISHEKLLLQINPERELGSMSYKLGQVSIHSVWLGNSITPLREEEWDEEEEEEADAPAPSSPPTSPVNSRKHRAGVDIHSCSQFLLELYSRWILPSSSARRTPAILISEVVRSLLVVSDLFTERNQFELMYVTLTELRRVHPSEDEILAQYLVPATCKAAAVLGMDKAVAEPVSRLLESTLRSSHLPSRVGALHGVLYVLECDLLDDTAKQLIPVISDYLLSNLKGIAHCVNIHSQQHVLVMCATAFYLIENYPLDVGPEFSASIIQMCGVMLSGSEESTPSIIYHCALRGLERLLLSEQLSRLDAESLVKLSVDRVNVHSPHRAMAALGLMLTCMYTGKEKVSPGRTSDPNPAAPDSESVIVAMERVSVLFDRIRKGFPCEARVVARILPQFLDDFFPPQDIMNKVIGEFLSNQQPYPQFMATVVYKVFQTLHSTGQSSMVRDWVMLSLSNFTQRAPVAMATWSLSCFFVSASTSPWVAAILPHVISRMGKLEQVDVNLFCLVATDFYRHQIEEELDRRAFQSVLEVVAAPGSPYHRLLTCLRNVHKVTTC
Pf apPOL inh: Pf-apPOL DNA polymerase inhibition. AID 1794808. inhibition, % at 10 µM. actives 0.25% (n = 210,000). Recombinant Pf-apPOL, molecular beacon fluorescence, 1.5 h
Of the large screens only hits and unclear results are named; the others gave an inactive call; ! = not confirmed by another sample. Only some compounds are listed: those with a hit (about 3.6% of all), similar ones and a draw of the others. Cut-off read from the data, not from the text of the source: active = inhibition above about 50%; inactive = the rest.

CCOC(=O)Oc1ccc2c(=O)c(-c3ccc(OC)cc3)c(C)oc2c1	none
Cc1ccc2c(c1)/C(=c1\sc3nc4ccccc4n3c1=O)C(=O)N2	Pf apPOL inh 55
CCn1ccc2oc(C)c(C(=O)N3CCN(c4cccc(C)c4C)CC3)c2c1=O	mHTT CaM bind 66
COc1cccc(/C=C2/C(=O)N(c3ccccc3)N=C2C)c1OC	none
O=C(O)C1CSC(c2cc(Cl)cc(Cl)c2O)N1 (stereo not drawn)	mHTT CaM bind 91.0
O=C1Nc2ccc(F)cc2/C1=C/c1ccccc1F	none
Cn1nc(C(=O)NCc2ccc(F)cc2)c2c1CCN(C(=O)c1ccco1)C2	none
Cc1ccc(/C=c2\sc3n(c2=O)C(N)=C(C#N)C(c2ccc(C)o2)C=3C#N)o1 (stereo not drawn)	mHTT CaM bind 59
Cc1nnc(NC(=O)c2ccc(S(=O)(=O)NCc3ccc4c(c3)OCO4)o2)s1	mHTT CaM bind 100
COc1ccc(C2CC(=O)Oc3cc(OC)ccc32)cc1 (stereo not drawn)	none
Cc1ccc(S(=O)(=O)N=C(Nc2ccccn2)c2ccccc2)cc1	none
O=C1C(=Cc2cccs2)CCCC1=Cc1cccs1	none (no result: mHTT CaM bind)
O=C1CC(c2c[nH]c3ccccc23)C(=O)N1c1ccc(O)cc1 (stereo not drawn)	mHTT CaM bind 77
CCOc1ccc(NC(=O)CN(C)S(=O)(=O)c2ccc3[nH]c4c(c3c2)CCCC4)cc1	none
O=C(NC1CC1)C1CCN(c2nccnc2Sc2ccccc2)CC1	none
CN(C)c1ccc(C(CNC(=O)C(=O)NCC2CCCO2)N2CCc3ccccc32)cc1 (stereo not drawn)	mHTT CaM bind 65.4
C=C(C)COc1ccc(-c2[nH]ncc2Oc2ccccc2OCC)c(O)c1	mHTT CaM bind 66
CC1=N/C(=C\c2ccc([N+](=O)[O-])cc2)C(=O)N1c1cc(Cl)ccc1Cl	mHTT CaM bind 52.0
O=C(NCc1ccco1)N1CCC(n2c(C3CCCC3)nc3cccnc32)C1 (stereo not drawn)	none
COc1cccc(CN=Cc2[nH]c3ccc(Br)c(Cl)c3c2O)c1OC	none
Cc1cc(C2C(C#N)=C(N)N(c3cccnc3)C3=C2C(=O)CCC3)c(C)s1 (stereo not drawn)	none
O=C(NCC1COC2(CCCCC2)O1)C1COc2ccccc2O1 (stereo not drawn)	none
Cc1ccc(N2NC(=O)/C(=C\c3ccc(O)c([N+](=O)[O-])c3)C2=O)cc1Cl	none
CCC(=O)NC(c1ccccc1Cl)c1ccc2cccnc2c1O (stereo not drawn)	mHTT CaM bind 100
Cc1[nH]nc2nc(SCC(=O)N3CCCC3)n(-c3cccc(Cl)c3)c(=N)c12	none
Cc1ccc(Cl)cc1NC(=O)N1CC2CCCN2c2ccccc21 (stereo not drawn)	none
Fc1cccc(CN2CCc3nc(Nc4ccc5c(c4)OCCO5)ncc3C2)c1	none
CC(C)(C)C(=O)Nc1ccc(-c2cnc(-c3ccc(NC(=O)C(C)(C)C)cc3)nc2)cc1	none
COc1ccc(CNC(=O)c2cc3c(s2)CCN(C(=O)c2ccc(Cl)cc2)C3)cc1	none
CC1(C)OC2C(CI)OC(n3cnc4c(=O)[nH]cnc43)C2O1 (stereo not drawn)	none
CCn1cc(C(=O)NCCN(C)C)c(=O)c2ccc(C)nc21	none
Cc1ccc2nc(SCC(=O)Nc3ccc([N+](=O)[O-])cc3)[nH]c2c1	none
Cn1nc(C(=O)NCc2ccc(F)cc2)c2c1CCN(C(=O)c1ccc(F)cc1)C2	none
CCCC1c2cccn2CCN1C(=O)Nc1cc(Cl)c(OC)cc1OC (stereo not drawn)	none
COc1ccc(N2CCN(C(=O)c3nc(-c4cccc(F)c4)n4c3CCCCC4)CC2)cc1	none
O=C(CC1CCN(C(=O)c2ccccc2Cl)CC1)NCCCN1CCOCC1	none
COCCNS(=O)(=O)c1cc(C)c(C)cc1OC	none
O=C(NCc1ccc(F)cc1)C1CCN(c2nccnc2Oc2ccccc2)CC1	none
COc1ccc(N2CC(c3nnc(NC(=O)Cc4cccc(OC)c4)o3)CC2=O)cc1 (stereo not drawn)	mHTT CaM bind 53.4
Cc1cccc(CNC(=O)c2nn(C)c3c2CN(C(=O)COc2cccc(C)c2)CC3)c1	mHTT CaM bind 76
Cc1nc(-c2c(C(F)(F)F)oc3cc(O)cc(C)c3c2=O)cs1	none
C=CC[n+]1ccc(/C=C/c2ccccc2O)c2ccccc21	mHTT CaM bind 69.0
O=C(Nc1cccc(-c2ccc(N3CCCC3)nn2)c1)c1cc(-c2cccs2)[nH]n1	mHTT CaM bind 99
OC[C@@H]1[C@@H](c2ccc(Cl)cc2)C(c2ccccc2)=NN1c1ccccc1	mHTT CaM bind 86
CC(=O)Nc1ccc(NC2=CC(=NS(=O)(=O)c3ccc(C)cc3)c3ccccc3C2=O)cc1	none
O=[N+]([O-])c1ccc(COc2ccc(-c3[nH]ncc3-c3nc4ccccc4s3)c(O)c2)cc1	mHTT CaM bind 100
Cc1ccc2n1CCN(C(=O)NCc1ccccc1)C2C(C)C (stereo not drawn)	none
COc1ccc(C2C=C(c3cccc(Br)c3)Nc3nnnn32)c(OC)c1OC (stereo not drawn)	none
Cc1ccc(Cl)cc1NC(=O)c1cccc(F)c1	none
O=C(Nc1ccc(F)cc1)c1cccc(S(=O)(=O)N2CCc3ccccc32)c1	none
COc1ccc(NC(=O)N2CCC3(CC2)NC(=O)c2cccc(Cl)c2N3)c(C)c1	none
NS(=O)(=O)c1ccc(C(=O)NCCNc2ccc(Nc3cccnc3)nn2)cc1	none
O=C(NCc1ccc(C(F)(F)F)cc1)C1CCN(c2cncnc2N2CCCC2)CC1	mHTT CaM bind 83.3
COC(=O)C(Cc1ccccc1)NC(=O)N1CCCn2nc(-c3cccnc3)cc2C1 (stereo not drawn)	none
O=C(c1cc2ccccc2[nH]1)N1CCC2(C1)NC(=O)N(Cc1ccc(Cl)cc1)C2=O (stereo not drawn)	none
COc1cc(/C=C2\C(=O)NN(c3ccccc3)C2=O)ccc1OCc1c(F)cccc1Cl	none
Cc1cccc(NC(c2cccc(F)c2)c2ccc3cccnc3c2O)n1 (stereo not drawn)	mHTT CaM bind 99
CN1CCN(c2cccc3c2S(=O)(=O)N[C@H](Cc2ccccc2)CO3)CC1	none
CCOC1=NN(c2ccc([N+](=O)[O-])cc2)C(=O)/C1=C/c1ccccc1OCC	none
Cc1ccc(C(=O)N2CCC(CCNS(=O)(=O)c3cccc4nsnc34)CC2)cc1	mHTT CaM bind 51.5
COc1ccc(-c2nnc(C)c(N3CCC(C)CC3)n2)cc1	none
Cc1nc2ccccc2c2c1C(=O)N(CC(=O)O)C2=O	none
COc1ccc(-c2[nH]ncc2-c2ccc(Cl)cc2)c(O)c1	mHTT CaM bind 68.8
CN(C)c1nc(N)c([N+](=O)[O-])c(Nc2cccc(F)c2)n1	none
O=C(Nc1ccc(F)cc1)N1CCC2(CC1)Nc1cc(F)ccc1-n1cccc12	none
COc1cccc(OC)c1C(=O)Nc1ccc2c(c1)CCCN2C(=O)C1CC1	none
COc1cccc(/C=c2\sc3nc(-c4ccc(C)cc4)nn3c2=O)c1	none
O=C(c1cccc(Oc2cc(-c3ccccc3)ncn2)c1)N1CCCC1	mHTT CaM bind 70, Pf apPOL inh 60
CCc1ccc(C(=O)N2CC3CN(S(=O)(=O)c4cccc(C)c4)CC(C2)O3)cc1	mHTT CaM bind 65
CCc1[nH]nc2c1C1(C(C#N)=C(N)O2)c2ccccc2-c2ccccc21	none
O=C(COc1ccc(Cl)cc1)Nc1ncn[nH]1	none
CC(=O)OC1CC2(C)C(CC(O)C3C4(C)CCC(O)C(C)C4CCC32C)C1=C(CCC=C(C)C)C(=O)O (stereo not drawn)	none (no result: mHTT CaM bind)
CC(C)C[C@@H](COCc1cccc(Cl)c1)N1CCN(C(=O)c2ccc(C(F)(F)F)cc2)CCC1=O	mHTT CaM bind 99
Cc1ccccc1N=C1Nc2ccc(Cl)cc2N[C@]12C[C@H]1CCCC(=O)N3CC[C@@H](C2)[C@@H]13	none
Cn1c(=O)n(-c2ccc(S(N)(=O)=O)cc2)c(=O)n1C	none
CN(C)c1cccc(C(=O)N2CCC(CCOCc3ccccc3F)CC2)c1	mHTT CaM bind 57
COCCN=C1Nc2ccccc2CNC12CCN(C(=O)CCOC)C2 (stereo not drawn)	none
CCc1noc(C2CCCCN2C(=O)Cc2c(C)noc2C)n1 (stereo not drawn)	none
